PubChem BioAssay (NCATS)
Activity calls are given as the source filed them. Where a call stands in place of a potency, no number is given. Calls follow the shape of the dose curve; as a rule, active = well fitted inhibition curve with a large enough effect; inconclusive = small, poorly fitted or top-dose-only effect; inactive = no such curve, though single readings can be large or run the other way.

Test: qHTS assay for measurement of the activity of small molecule inhibitors on Zika virus induced Caspase-3 activity in human astrocytoma cells (AID 1224859)
Details: SNB-19 ZIKV-induced caspase-3/7, luminescence, 6 h; series mostly up to 45.7 µM
Procedure, shortened: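 Human SNB-19 astrocytoma cells in RPMI 1640 with 10% FBS receive compound one hour ahead of Zika virus at 2 FFU/cell. After 6 h infection, caspase-3/7 activity is detected by Caspase-Glo luminescence.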
For `CN(C)c1nc2c(Br)c(Br)c(Br)c(Br)c2[nH]1`, the Potency was “inactive”.
With `C[N+]1(C)[C@@H]2CC(OC(=O)[C@H](CO)c3ccccc3)C[C@H]1[C@@H]1O[C@@H]12` (some centres not stated) the Potency was “inactive”.
With `Cc1ccc(S(=O)(=O)/C=C/C#N)cc1` the Potency was “inactive”.
In the case of `CCCCN1CCC(n2c(=O)[nH]c3ccccc32)CC1`, the Potency is reported as “inactive”.
For `NCC1OC(O[C@H]2[C@H](O)[C@@H](OC3C(O)C(N)CC(N)C3OC3OC(CO)C(O)C(O)C3N)O[C@@H]2CO)C(N)C(O)C1O` (some centres not stated), the Potency was “inactive”.
In the case of `O=C(O)[C@@H]1C[C@@H](C(=O)O)N1`, the Potency is reported as “inactive”.
With `NC(=O)C1=CN(C2OC(COP(=O)(O)OP(=O)(O)OC[C@H]3O[C@@H](n4cnc5c(N)ncnc54)[C@H](OP(=O)(O)O)[C@@H]3O)C(O)C2O)C=CC1` (some centres not stated) the Potency was “inactive”.
With `O=C1NC(=O)/C(=C/c2ccc3nccnc3c2)S1` the Potency was “inactive”.
With `CCCCCCCC/C=C/C(=O)O` the Potency was “inactive”.
In the case of `CCN(CC)c1ncnc2c1ncn2[C@@H]1O[C@H](COP(=O)(O)OP(=O)(O)C(Br)(Br)P(=O)(O)O)[C@@H](O)[C@H]1O`, the Potency is reported as “inactive”.
For `NC(=S)NCCC[C@H](N)C(=O)O`, the Potency was “inactive”.
For `CC(C)(C)c1ccc(S(=O)(=O)/C=C/C#N)cc1`, the Potency was “inactive”.
In the case of `CC(=O)SCC[N+](C)(C)C`, the Potency is reported as “inactive”.
For `CCc1c(C(=O)NCCc2ccc(N3CCCCC3)cc2)[nH]c2ccc(Cl)cc12`, the Potency was “inactive”.
In the case of `O=c1[nH]c2cc(Cl)c(Cl)cc2[nH]c1=O`, the Potency is reported as “inactive”.
In the case of `CO/S(=N\S(=O)(=O)c1ccc(Cl)cc1)c1ccc([N+](=O)[O-])cc1` (configuration not stated), the Potency is reported as “inactive”.
In the case of `CNc1ncnc2c1ncn2[C@@H]1O[C@H](CO)[C@@H](O)[C@H]1O`, the Potency is reported as “inactive”.
